Screening results deposited in PubChem BioAssay by National Center for Advancing Translational Sciences (NCATS).
Hits are enriched below; roughly 1.1% of the tested compounds scored in any of these assays.
GPT2 inh: Primary qHTS assay for inhibitors of Glutamate pyruvate transaminase 2 (GPT2) | Recombinant GPT2, coupled pyruvate oxidase/HRP Amplex Red fluorescence | Alanine aminotransferase 2 (Homo sapiens), Q8TD30 | 100,000 compounds, 0.25% hits | AID 1671188, 2021 | Potency, µM (titrated, usually from 57.7 µM), for inactives: at the highest dose activity change, negative = inhibition, hits mostly inhibitors; note: potency is the fitted concentration of half-maximal effect; nearly all actives have a fitted effect of over 60% in size
Target sequence (Q8TD30 whole entry, looked up): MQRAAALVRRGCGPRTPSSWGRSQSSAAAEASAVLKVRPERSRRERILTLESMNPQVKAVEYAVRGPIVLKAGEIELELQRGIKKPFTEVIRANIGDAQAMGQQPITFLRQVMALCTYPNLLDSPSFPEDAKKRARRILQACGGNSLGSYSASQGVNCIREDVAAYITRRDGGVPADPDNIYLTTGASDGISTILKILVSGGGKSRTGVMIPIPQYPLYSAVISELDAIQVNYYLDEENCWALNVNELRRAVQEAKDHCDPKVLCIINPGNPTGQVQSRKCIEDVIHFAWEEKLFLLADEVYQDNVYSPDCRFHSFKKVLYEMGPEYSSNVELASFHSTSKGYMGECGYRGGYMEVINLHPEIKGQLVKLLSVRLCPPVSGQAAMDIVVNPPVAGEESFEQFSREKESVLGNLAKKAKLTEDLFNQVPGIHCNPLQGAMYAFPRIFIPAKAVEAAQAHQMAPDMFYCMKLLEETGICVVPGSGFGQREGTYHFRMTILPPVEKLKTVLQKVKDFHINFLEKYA
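Recombinant GPT2 (10ng/uL) with 250uM a-KG and 2mM L-alanine, 30 min at room temperature, in HEPES pH 7.5 buffer. Pyruvate detected by pyruvate oxidase/HRP/Amplex Red fluorescence after 30 min in the dark; AOA (50uM) as positive control.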
SNCA viab count: GF-AFC viability counterscreen for inhibitors of alpha-synuclein gene (SNCA) expression | HEK-293-SNCA-luc viability, GF-AFC fluorescence, 24 h | Potency, µM (titrated, usually from 57.1 µM), for inactives: at the highest dose activity change, negative = cytotoxicity, actives largely listed as cytotoxic | 150,000 compounds, 0.12% hits | AID 1671193, 2021;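 note: potency is the fitted concentration of half-maximal effect; 0% = DMSO-treated cells and -100% = medium-only wells without cells; nearly all actives have a fitted effect of over 30% in size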
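Cytotoxicity counterscreen: after 24 h compound treatment of genome-edited SNCA-luciferase HEK-293 cells, live-cell protease substrate GF-AFC read by fluorescence after 30 min; activity scaled between DMSO (0%) and medium-only (-100%), curves Hill-fitted.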
SNCA expr inh: Primary qHTS assay for inhibitors of alpha-synuclein gene (SNCA) expression; HEK-293 SNCA-luciferase knock-in, luminescence, 24 h; 140,000 compounds, 0.17% hits; AID 1671194, 2021; Potency, µM (highest dose often 57.2 µM), without a hit: top-dose activity change, negative = inhibition, most hits filed as inhibitors;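 note: potency is the fitted concentration of half-maximal effect; plate controls were DMSO cells for no effect and cell-free wells for full effect; nearly all actives have a fitted effect of over 45% in size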
IP6K1 inh: Primary qHTS assay for small molecule inhibitors of Inositol hexaphosphate kinase 1 (IP6K1). IP6K1 kinase, ADP-Glo luminescence, 2 h; active compounds read low. activity change, % (series mostly up to about 58 µM). 140,000 compounds, 0.81% hits. AID 1645851, 2021; in the data active = activity change below about -25%
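ADP-Glo luminescence measures ADP made by human IP6K1 during a 2 h RT reaction with ATP/IP6 (mix at 1.3 mM/130 uM); top library doses 57.5 and 19.1 uM final.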
IP6K1 conf: Confirmatory qHTS assay for small molecule inhibitors of Inositol hexaphosphate kinase 1 (IP6K1); shares compounds with IP6K1 inh; recombinant IP6K1 kinase, ADP-Glo luminescence, 2 h; Potency, µM (top dose mostly 49 µM), for inactives: at the top dose activity change, negative = inhibition, hits mostly inhibitors; 1,200 compounds, 13% hits; note: potency is the fitted concentration of half-maximal effect; nearly all actives have a fitted effect of over 65% in size
* hit, by the source's call; i = inactive; ? = inconclusive; . = no result shown; ! = not active in a repeat; [ ] = remark or other dose. Unless noted, calls come from the whole dose curve; as a rule, active = well fitted curve in the direction sought with a large enough effect; inconclusive = small, poorly fitted or top-dose-only effect, or another doubt; inactive = no such curve, though single readings can be large; an effect the other way counts as inactive or inconclusive. Unless noted, % is set by controls: 0 for no effect and ±100 for the full control effect.

SMILES	GPT2 inh	SNCA viab count	SNCA expr inh	IP6K1 inh	IP6K1 conf
CN1CCOc2c(C(=O)NCc3cccnc3)cc(-c3ccc(N4CCOCC4)cc3)cc21	-2.4%	4.9%	-24.0%	-11.1	.
CN(C)c1cc(=O)c2ccnc(-c3cccc(C(F)(F)F)c3)c2o1	5.0%[88.5 µM]	10.4%[87.6 µM]	-10.7%[87.6 µM]	-33.2*	?
NCC(=O)Nc1ccc(-n2nc(C(F)(F)F)cc2-c2ccc3c(ccc4ccccc43)c2)cc1	i	?	34.3%	-34.9*	?
COc1ccc(C2=C(C)C(=O)N(Cc3ccc(C(=O)Nc4ccc(F)cc4C)cc3)S2(=O)=O)cc1	.	-1.5%	?	-29.6*	-1.1%
CC1=C(C(=O)Nc2ccc(C)cc2C)C(c2cccs2)n2nc(SCc3ccccc3Cl)nc2N1 (stereo unspecified)	.	3.0%	18.5%	-25.5*	23.2%
CCc1ccc(NC(=O)c2ccc(-c3ccccc3)s2)cc1	.	8.4%	10.6%	10.5	.
COc1ccc(N2CCN(S(=O)(=O)c3ccc(-c4cnc(C5CC5)o4)cc3)CC2)cc1	.	-7.5%	-9.7%	-41.3*	-6.5%
CCOC(=O)c1oc2c(c1C)-c1nn(Cc3ccc(Cl)cc3)cc1CC2	.	8.8%	4.0%	-38.4*	?
Nc1c(S(=O)(=O)O)cc(Nc2ccc(Nc3nc(Cl)nc(Nc4ccc(S(=O)(=O)O)cc4)n3)c(S(=O)(=O)O)c2)c2c1C(=O)c1ccccc1C2=O	i	-16.1%	-4.8%	.	2.91µM*
Cc1noc(C)c1C(=O)N1CCCN(S(=O)(=O)c2ccccc2)CCC(=O)NCC1	i	1.7%	-0.6%	1.1	.
Cc1ccc(S(=O)(=O)c2nc(-c3ccco3)oc2SCc2ccc(F)cc2)cc1	.	6.3%	-3.8%	-27.6*	-6.1%
Cc1ccc(-c2noc([C@@H]3C[C@H](NC(=O)COc4ccccc4)CN3C)n2)cc1	?	-7.4%[87.6 µM]	32.3%[87.6 µM]	0.6	.
C=C1c2cccc(O)c2C(O)=C2C(=O)[C@]3(O)C(O)=C(C(N)=O)C(=O)[C@@H](N(C)C)[C@@H]3[C@@H](O)[C@H]12	3.3%	-22.0%[23.9 µM]	-15.3%[25.6 µM]	-36.8*	-13.0%
Cc1ccc([S+](=O)([O-])N2CCCC(C(=O)N3CCC(c4nc5ncccc5[nH]4)C3)C2)cc1 (stereo unspecified)	i	4.0%	-11.6%	11.5	.
COc1ccc(-c2cn3cc(C(=O)N4CCOCC4)nc3s2)cc1	i	-7.7%[87.6 µM]	-87.4%[87.6 µM]	9.5	.
O=C1CO[C@H]2CN(c3ncccn3)C[C@H]2N1CC1CCCCC1	i	-11.8%[87.6 µM]	-8.7%[87.6 µM]	-26.7*	-11.6%
COc1ccc(CCNC(=O)CN2C(=O)COc3ccccc32)cc1OC	.	-21.0%	-1.3%	-34.3*	2.0%
CC1(CNc2ccccc2)COc2ccc(C(=O)NCCc3cnc[nH]3)cc2N1 (stereo unspecified)	i	-1.8%[87.6 µM]	-9.6%[87.6 µM]	-40.4*	?
CCOC(=O)N1CCC(Nc2ncncn2)CC1	?	-4.0%	-1.0%	-10.9	.
CCc1noc(-c2cn(C3CCN(C(=O)c4cccn4C)CC3)nn2)n1	i	7.6%	-25.6%	34.9	.
Cc1cc(=O)oc2c(C=O)c(O)ccc12	i	2.1%	.	-11.5	.
CCn1nc(C)c(CCNC(=O)C2CCC(=O)N(C3CCCC3)C2)c1C (stereo unspecified)	-10.4%[11.5 µM]	3.0%	-8.5%	-25.0*	-9.1%
Cc1ccc(-c2nnn3c2nc(N2CCC(C)CC2)c2ccccc23)cc1	.	-15.2%	82.8%	-28.9*	-8.9%
c1csc(-c2nc3ccccn3c2Nc2ccc3c(c2)OCCO3)c1	.	-12.0%	-8.5%	42.8	.
CN(CCCN1CCCCCC1)c1nc(-c2ccncc2)nc2c1cnn2C	i	?	?	4.7	.
SMILES	GPT2 inh	SNCA viab count	SNCA expr inh	IP6K1 inh	IP6K1 conf
Cc1ccc2nc(C(C)NC(=O)c3cnc(-c4ccccn4)[nH]c3=O)[nH]c2c1 (stereo unspecified)	?	-12.4%	-15.7%	-35.8*	?
COc1ccc(C(=O)N2CCC3(C2)C(=O)N(CCc2ccccc2)c2ccccc23)cc1 (stereo unspecified)	3.4%	?	-10.5%	-0.5	.
COc1ccc(-c2noc(-c3cccn3CC(=O)Nc3cccc(F)c3)n2)cc1F	i	0.2%	82.4%	30.9	.
CCC(=O)N1CCc2cc(OC)c(OC)cc2C1COc1ccc2c(C)cc(=O)oc2c1 (stereo unspecified)	.	-4.3%	22.4%	-30.9*	-3.3%
NS(=O)(=O)c1ccc(C(=O)N2CCC3(CC2)Nc2ccccc2NC3=O)cc1	-12.9%[11.5 µM]	-0.7%	0.9%	3.8	.
O=[N+]([O-])c1ccc(CNc2nc(NCc3cccc(C(F)(F)F)c3)nc3nc[nH]c23)cc1	i	-3.4%	.	-75.1*	1.64µM*!
CC(C)Cc1nc(CN(C)C(=O)c2cccc(CCC(C)(C)O)c2)no1	i[11.5 µM]	-7.5%	?	-31.8*	-12.4%
COc1ccccc1CC(=O)N1CC[C@@H](NC(=O)c2cnccn2)[C@H](O)C1	-25.8%[11.5 µM]	-0.9%	12.4%	-30.9*	6.3%
COc1cc(C(=O)NC[C@@H]2CC[C@H]3C[C@@H]2C3(C)C)nc2ccccc12	-21.0%[88.5 µM]	13.7%[87.6 µM]	-5.4%[87.6 µM]	2.9	.
CC(=O)Oc1c(-c2ccc(NC(=O)c3ccccc3)cc2)c(-c2cccc(F)c2)nn1-c1ccccc1	?	1.2%	-2.7%	9.6	.
C#C[C@]1(OC(C)=O)CC[C@H]2[C@@H]3CCC4=C/C(=N/O)CC[C@@H]4[C@H]3CC[C@@]21CC	i	33.2%[23.9 µM]	112.2%[25.6 µM]	-59.1*	?
O=C(NC1CC1)c1nc2cccnc2n(C2CCCC2)c1=O	i	-6.6%[87.6 µM]	2.5%[87.6 µM]	14.9	.
c1ccc(Oc2cc3c(cn2)NCCN(Cc2ccsc2)C3)cc1	i	6.4%[87.6 µM]	11.3%[87.6 µM]	-29.3*	-3.9%
N#Cc1ccccc1N1CCN(C(=O)CCc2ccc(F)c(F)c2)CC1=O	-17.6%[11.5 µM]	-0.1%	24.4%	-5.7	.
CC(C)NC(=O)N1CCN(C(=O)c2ccc(N(C)C)cc2)C[C@H]1C(=O)N[C@@H](CC1CCCCC1)C(N)=O	i	-14.8%	-37.2%	-11.1	.
CN(C)CC(=O)N1Cc2ccccc2CC2(CCN(CC3CCNCC3)C2)C1 (stereo unspecified)	i	0.6%	-5.0%	-26.8*	?
COc1ccccc1OCCNC(=O)c1ccc(Cn2ccn3nc4c(c3c2=O)CCCC4)cc1	i	-22.6%	-21.8%	32.2	.
Clc1ccccc1-c1nccc(NCCN2CCOCC2)n1	.	0.1%	70.2%	.	.
CCN(Cc1ccccc1)C(=O)CC1CCCN(c2cnn(CC)c(=O)c2)C1 (stereo unspecified)	-13.6%	-13.3%	-4.8%	26.0	.
Cc1cc(N2CCOCC2)ccc1Nc1nc(NC2CCCCC2)c2[nH]cnc2n1	-4.8%	-26.7%	.	-47.4*	2.06µM*
CC(Oc1ccccc1)C(=O)Nc1ccccc1C(=O)OCc1cc(=O)n2nc(C3CC3)sc2n1 (stereo unspecified)	.	0.7%	-2.4%	-27.4*	0.0%
COc1ccc(Cn2ccc3nc(C)c(C(=O)Nc4cccc(SC)c4)cc3c2=O)cc1	.	-19.6%	-11.6%	-1.4	.
